# Test results from PubChem BioAssay (NCI).
# Compounds without any hit were thinned out: in the full panel of roughly 83,000, 20% have a hit.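 Plates (96-well) were seeded with cells, treated with compound at one concentration, and incubated for 48 hours before percent growth was determined.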 A number with no mark means an inactive call. Active and inactive are the calls of the source. Rule for the calls: active = growth percent below 10; inactive = the rest.
# Key:
# Test in all cases: NCI-60 one-dose screen, 48 h (100 = growth as untreated, 0 = no growth, -100 = all killed)
# Conditions in all cases: 10 µM unless noted
# NCI/ADR-RES ovarian = tested on: NCI/ADR-RES ovarian
# T-47D breast = tested on: T-47D breast
# BT-549 breast = tested on: BT-549 breast
# MDA-MB-435 melanoma = tested on: MDA-MB-435 melanoma
# SW-620 colon = tested on: SW-620 colon
# MCF7 breast = tested on: MCF7 breast
# HCT-116 colon = tested on: HCT-116 colon
# HCC-2998 colon = tested on: HCC-2998 colon
# KM12 colon = tested on: KM12 colon
Compound,growth (NCI/ADR-RES ovarian),growth (T-47D breast),growth (BT-549 breast),growth (MDA-MB-435 melanoma),growth (SW-620 colon),growth (MCF7 breast),growth (HCT-116 colon),growth (HCC-2998 colon),growth (KM12 colon)
N#C[S-].[Au+].c1ccc(CN2[CH-]N(Cc3ccccc3)C(c3ccccc3)=C2c2ccccc2)cc1,59.8%,7.11% (active),23.4%,13.3%,17.9%,4.87% (active),8.06% (active),30.9%,14.2%
C=COC(=O)CCN1CC1,111%,106%,110%,105%,106%,101%,103%,110%,107%
CCc1ccccc1[C@@H]1C[C@]2(C)CCO[C@@H]2OO1,105%,101%,111%,109%,102%,95.7%,96.3%,93.7%,101%
C[C@]12CCc3sc(NCCc4ccccc4)nc3C1=CC[C@@H]1[C@@H]2CC[C@]2(C)C(=O)CC[C@@H]12,70.2%,75.2%,60.4%,58.1%,35.3%,20.4%,21.2%,106%,74.7%
CC[C@H](C)[C@H](NC(=O)[C@H]1CCCCN1C)C(=O)N(C)[C@H](C[C@@H](OC(C)=O)c1nc(C(=O)N[C@@H](Cc2ccccc2)C[C@H](C)C(=O)OC)cs1)C(C)C,-4.28% (active),81%,-35.7% (active),-35.3% (active),45.4%,12.9%,4.25% (active),10.8%,2.43% (active)
CC[C@H](C)[C@H](NC(=O)C12C3C4C1C1C2C3C41NC(C)=O)C(=O)N(C)[C@H](C[C@@H](OC(C)=O)c1nc(C(=O)N[C@@H](Cc2ccccc2)C[C@H](C)C(=O)OC)cs1)C(C)C (stereo not given in full),89.7%,70.1%,5.96% (active),-32.9% (active),21%,15.2%,6.15% (active),24.1%,14.8%
O=[N+]([O-])c1cc([N+](=O)[O-])c(Nn2c3ccccc3c3ccccc32)c([N+](=O)[O-])c1,7.52% (active),-17.3% (active),-27.4% (active),0.936% (active),11.1%,2.34% (active),-10.1% (active),1.54% (active),4.34% (active)
COC(=O)C12CC(NC(=O)c3csc([C@@H](C[C@H](C(C)C)N(C)C(=O)[C@@H](NC(=O)[C@H]4CCCCN4C)C(C)C)OC(C)=O)n3)(C1)C2,-4.67% (active),75.2%,-25.8% (active),-43.7% (active),27.4%,15.4%,4.37% (active),10.4%,11.1%
CC[C@H](NC(=O)[C@H]1CCCCN1C)C(=O)N(C)[C@H](C[C@@H](OC(C)=O)c1nc(C(=O)N[C@@H](Cc2ccccc2)C[C@H](C)C(=O)O)cs1)C(C)C,9.47% (active),51.3%,-15.6% (active),-36.5% (active),22.4%,16.9%,0.18% (active),8.05% (active),7.87% (active)
CC(=O)O[C@H]1CC[C@H]2[C@@H]3CC=C4c5nc(-c6ccccc6)sc5CC[C@]4(C)[C@H]3CC[C@]12C,71.1%,52.4%,64.8%,59.2%,55%,67.7%,51.2%,54%,42.3%
CCCCCCCC[n+]1ccc2ccccc2c1,95.6%,27.1%,32.3%,46.2%,75.9%,41.1%,46.5%,47.4%,46.1%
c1ccc(CSC(c2ccccc2)c2ccccc2)cc1,106%,117%,116%,114%,103%,124%,89.8%,107%,106%
O=C(CC1(O)C(=O)N(Cc2ccccc2)c2ccc(F)cc21)c1ccc(C(=O)NCC2CCC3(CC2)OOC2(CCCCC2)OO3)cc1 (stereo not given),-48.6% (active),-53.9% (active),-19.7% (active),-80.7% (active),-62.3% (active),7.64% (active),4.47% (active),44.9%,-68.1% (active)
CCN(CC)CCOC(=O)C(OC(C)C)(c1ccccc1)c1ccccc1,100%,93.8%,96.6%,103%,91.5%,95.3%,78.4%,108%,101%
O=C(O)C(O)C(O)C1[O][Sb]([c]2ccc([N+](=O)[O-])cc2)[O]C1CO (stereo not given),111%,109%,114%,107%,103%,93.9%,104%,105%,108%
C=CC1=C[C@@H]2[C@@H]3O[C@]4(CC[C@H](O4)[C@@H](C)C[C@@H](O)C3=O)C[C@H](O)C3=NCC[C@@]32CC1,-15.3% (active),-14.6% (active),-31.9% (active),-92.9% (active),-11.3% (active),-11.8% (active),-22.8% (active),-81.2% (active),-33.4% (active)
CC1=C([Te]c2ccc(O)cc2)C(=O)c2ccccc2C1=O,-2.79% (active),-67.3% (active),-1.32% (active),-76.7% (active),3.05% (active),-4.83% (active),-63.4% (active),-1.49% (active),6.03% (active)
O[C@H](CN1CC1)[C@@H](O)CN1CC1,56.3%,48%,81.9%,78.3%,64.4%,41.7%,66.3%,97%,91.5%
CN[C@@]1(c2ccccc2Cl)CCCC[C@@H]1NCC1CCCO1 (stereo not given in full),101%,93%,102%,102%,102%,98.6%,105%,101%,108%
CC(=O)C(c1c(O)c2ccccc2oc1=O)c1cc(=O)oc2c1ccc1ccccc12 (stereo not given),99.6%,84.3%,87.9%,103%,99%,91.3%,92.3%,104%,109%
CN(C)C1C(=O)C(C(N)=O)=C(O)C2(O)C(=O)C3=C(O)c4c(O)cccc4C(C)(O)C3CC12.[Cl][Sb]([Cl])[Cl] (stereo not given),56.9%,60.3%,15.5%,24.1%,34.7%,57.6%,11.9%,39.6%,45.9%
CNC(=O)Oc1ccc(N(C)C)cc1C(C)C,107%,101%,73.6%,91.7%,116%,91%,95.9%,,112%
O=C(Nc1ccc([N+](=O)[O-])cc1)C(Cl)(Cl)Cl,99.6%,80.7%,91.6%,104%,105%,85.9%,91.1%,,97.1%
C[N+](C)(C)Cc1cc(Cl)ccc1O,104%,99.4%,91.9%,106%,97.9%,104%,106%,,108%
CC(=O)c1ccc(C(=O)NCC2CCC3(CC2)OOC2(CCCCC2)OO3)cc1,17.4%,53.9%,91.9%,88%,22.1%,81.7%,79%,,69.7%
COC(=O)[C@H](Cc1ccccc1)NC(=O)c1csc([C@@H](C[C@H](C(C)C)N(C)C(=O)[C@@H](NC(=O)[C@H]2CCCCN2C)C2CC2)OC(C)=O)n1,15.9%,28.3%,2.98% (active),-44.4% (active),22.8%,19.5%,-16.9% (active),,2.87% (active)
COC(=O)N[C@H]1CCc2c(Br)c(OC)c(OC)c(OC)c2-c2ccc(SC)c(=O)cc21,7.33% (active),50.5%,17.1%,-55.7% (active),17.5%,12.8%,3.67% (active),,-4.65% (active)
O=[N+]([O-])CC(O)C(Cl)(Cl)Cl (stereo not given),104%,89.6%,58%,103%,95.8%,95.5%,102%,,107%
